Article PMC4336329 (PLoS ONE, 2015)
In all, about 310,000 compounds went through this assay and about 14,000 (4.5%) showed an effect of 50% or more. The effect is printed as a negative number. This is one part of a sample in which strong results are shown more often than they occur.

The compounds below were run against human ether-à-go-go-related gene (hERG) potassium channel (human, UniProt Q12809) (assay: primary screen, population patch clamp on CHO cells stably expressing hERG; higher = less effect of the substance).
human ether-à-go-go-related gene (hERG) potassium channel, sequence (Q12809 whole entry, looked up): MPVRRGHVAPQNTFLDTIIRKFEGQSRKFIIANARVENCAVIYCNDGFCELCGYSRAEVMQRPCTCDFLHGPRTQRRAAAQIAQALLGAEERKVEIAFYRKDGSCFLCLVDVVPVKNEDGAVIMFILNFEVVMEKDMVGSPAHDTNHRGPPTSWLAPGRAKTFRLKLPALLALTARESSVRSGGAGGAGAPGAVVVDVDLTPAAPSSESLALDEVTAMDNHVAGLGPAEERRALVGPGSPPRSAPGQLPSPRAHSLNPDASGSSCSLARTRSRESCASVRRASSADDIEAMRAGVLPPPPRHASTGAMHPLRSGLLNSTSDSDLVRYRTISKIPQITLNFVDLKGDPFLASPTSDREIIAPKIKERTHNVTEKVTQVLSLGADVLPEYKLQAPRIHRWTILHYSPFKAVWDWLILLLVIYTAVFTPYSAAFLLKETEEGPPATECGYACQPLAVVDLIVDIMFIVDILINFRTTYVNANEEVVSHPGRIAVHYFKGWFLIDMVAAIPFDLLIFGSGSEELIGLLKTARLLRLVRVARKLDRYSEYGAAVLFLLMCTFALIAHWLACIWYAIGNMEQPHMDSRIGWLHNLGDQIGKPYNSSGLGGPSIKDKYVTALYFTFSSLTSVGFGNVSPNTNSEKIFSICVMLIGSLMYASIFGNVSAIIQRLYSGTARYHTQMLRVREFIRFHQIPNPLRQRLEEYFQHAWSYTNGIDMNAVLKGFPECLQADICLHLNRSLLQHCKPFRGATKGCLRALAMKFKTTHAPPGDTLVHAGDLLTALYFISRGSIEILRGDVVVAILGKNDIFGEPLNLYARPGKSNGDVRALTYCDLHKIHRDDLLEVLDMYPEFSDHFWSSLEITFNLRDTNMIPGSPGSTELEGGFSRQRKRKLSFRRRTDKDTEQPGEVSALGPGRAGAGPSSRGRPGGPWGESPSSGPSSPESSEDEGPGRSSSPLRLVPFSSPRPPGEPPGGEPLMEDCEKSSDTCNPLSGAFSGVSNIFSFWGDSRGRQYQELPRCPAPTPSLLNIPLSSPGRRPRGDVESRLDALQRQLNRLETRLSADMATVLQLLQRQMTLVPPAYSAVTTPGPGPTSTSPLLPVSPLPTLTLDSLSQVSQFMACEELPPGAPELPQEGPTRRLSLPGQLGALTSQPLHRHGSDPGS
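Note: peak tail current of the secondary pulse compared with the same well before compound.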

SMILES | hERG current change (%, negative = inhibition) at 10uM [%]
COc1ccc(-c2nc(CN3CCN(c4ncnc5ccccc45)CC3)c(C)o2)c(OC)c1 | -66.8
CCCCCCCNC(=O)C1(CC2CC(c3cccc(Br)c3)=NO2)CCN(C(=O)OC(C)(C)C)CC1 (stereo not shown) | 3.88
O=C1CCC(C(=O)OCC(=O)N2N=C3/C(=C/c4ccccc4)CCCC3C2c2ccccc2)N1 (stereo not shown) | -70.3
CC1CCCN(CCCNC(=O)c2ccc(CS(=O)(=O)Cc3cccc(Cl)c3)o2)C1 (stereo not shown) | -40.7
O=C(CCn1c(=O)oc2ccccc21)Nc1ccc(C(=O)O)cc1 | -45
COc1ccc(CCNC(=O)Cc2ccc([N+](=O)[O-])cc2)cc1OC | -11.6
O=C(CCN1CCN(C(c2ccccc2)c2ccccc2)CC1)N/N=C/c1ccc(O)cc1O | -53.1
CCCSc1cc(=O)n(-c2ccccc2)nc1C(=O)O | 15.7
COc1ccc(S(=O)(=O)N2Cc3ccccc3CC2C(=O)O)cc1 (stereo not shown) | -13.1
COc1cccc(NC(=O)CC2(CC(=O)O)CCCC2)c1 | -39.8
C[C@H](NC(=O)c1cc2c(cn1)[nH]c1ccccc12)C(=O)O | 18.4
CC(C)C(=O)NNC(=O)c1csc(CS(=O)(=O)c2ccc(Cl)cc2)n1 | -1.62
O=C(Nc1ccccc1)c1cccc(S(=O)(=O)Oc2ccc([N+](=O)[O-])cc2)c1 | -56.4
O=C(NC(=O)c1cccc(Cl)c1)OC[C@@H]1CCCN2CCCCC12 (stereo partly shown) | -60.9
Cn1cnc2c1c(=O)n(Cc1c(Cl)cccc1Cl)c(=O)n2C | -3.36
O=C(COc1ccc([N+](=O)[O-])cc1)NCc1cccnc1 | -33.4
COc1ccccc1Nc1nc(N)nc(CSC(=S)N2CCOCC2)n1 | -9.92
O=C(Nc1ccc2c(c1)OCO2)c1cc(-c2cccc(O)c2)on1 | -63.1
COc1ccccc1N1CCN(c2ncnc3sc(C)c(-c4ccccc4)c23)CC1 | 14.2
O=C(Cn1nc(Cc2cccnc2)c2ccccc2c1=O)NCc1ccc2c(c1)OCO2 | -25.8
CCN(Cc1nc2ccccc2c(=O)[nH]1)Cc1cc(=O)oc2cc(C)c(C)cc12 | -41.4
CC(=O)c1nc(N2C(=O)CC(Cc3cccc(C)c3)C2=O)sc1C (stereo not shown) | -16.3

SMILES | hERG current change (%, negative = inhibition) at 10uM [%]
CC(C)Sc1nnc([C@@H]2CCCN2C(=O)OC(C)(C)C)o1 | 14.7
COCCn1c(SCC(=O)NC2CCCCC2)nc2c(c1=O)SCC2 | -11.2
Cc1ccc(N2C(=O)CC(Cc3cccc(C)c3)C2=O)cc1 (stereo not shown) | 9.39
CCN(CC)C(=O)c1c(NC(=O)c2ccccc2)sc(C)c1C | -6.01
COCCCN(C(=S)Nc1cc(Cl)cc(Cl)c1)C(C)c1ccccn1 (stereo not shown) | -38.8
Cc1ccc(S(=O)(=O)NCCCCCC(=O)Nc2cccc(C)c2)cc1 | -39.2
Cc1cccc(CN2CCC(C(=O)Nc3ccc(-n4nc(C)cc4C)cc3)CC2)n1 | -25.2
CC1CCCCN1S(=O)(=O)c1ccc(NC(=O)c2cccs2)cc1 (stereo not shown) | -11.3
CN1CCN(C(=O)/C(=C/c2ccc(N(C)C)cc2)NC(=O)c2ccccc2)CC1 | -17.5
CN(C)c1ccc(/C=C2\NC(=S)N(Cc3ccccc3)C2=O)cc1 | -0.668
Cc1c(CNCCc2ccccc2)c(C(=O)O)c(C)n1-c1ccccc1 | 12.1
CC(C)CN1CCC(=O)N([C@H](CN=[N+]=[N-])Cc2ccccc2)CC1 | -22.9
C=C1CCN(c2ccc(C(=O)NCc3ccc(OC)cc3)cc2[N+](=O)[O-])CC1 | -7.55
Cc1cc(Cl)c(OCCCCNC(C)(C)C)c(Br)c1.O=C(O)C(=O)O | -40.7
COc1ccc2nc(C)cc(C(=O)O)c2c1 | 0.7
Cc1nn2c(Nc3ccccc3)c3c(nc2c1-c1ccccc1)CCC3 | 14.1
COc1ccc(CNCc2ccc(C)cc2)c(OC)c1.O=C(O)C(=O)O | -31.3
Cc1ccc(NC(=O)C2CCCN(C(=O)c3ccc(Cl)cc3)C2)cc1C (stereo not shown) | -19.6
COC(=O)C1C(=O)C2=C(CC1C)NC(=O)CC2c1cccc(C)c1 (stereo not shown) | -12.6
COC(C(=O)Nc1ccnn1C1CCN(Cc2ccc(C)o2)CC1)c1ccccc1 (stereo not shown) | -2.65
COc1ccc(NS(=O)(=O)c2cccc(C(=O)NCC(c3ccc(OC)cc3)N3CCOCC3)c2)cc1 (stereo not shown) | -26.1
CCCCOCCCNC(=O)c1c(-c2ccccc2)noc1C | 3.4

SMILES | hERG current change (%, negative = inhibition) at 10uM [%]
COc1ccc2nc(C)cc(N3CCN(S(=O)(=O)c4ccccc4F)CC3)c2c1 | -75.9
CCc1ccc(NC(=O)C(=O)NCCN2CCN(Cc3ccc([N+](=O)[O-])cc3)CC2)cc1 | -72.5
O=C(NCC1CC1)Nc1ccccc1 | 16.3
COc1ccc(OCc2nnc(SCC(=O)N3CCCc4ccccc43)n2-c2ccc(C)cc2)cc1 | -3.12
CCOc1cc(C(=O)NCc2ccc(F)cc2)ccc1OCC(=O)N1CCCCC1 | -37.5
COc1ccc(N2CCN(CC(=O)Nc3c(C)cc(C)cc3C)CC2)cc1 | 0.738
CC1CCN(C(=O)/C(=C\c2ccccc2F)NC(=O)c2ccccc2)CC1 | -52.7
CCN(CC)S(=O)(=O)c1cccc(-c2nnc(SCC#N)n2Cc2ccccc2)c1 | -25.5
CCOC(=O)C1(CCc2ccccc2)CCN(Cc2cnc(N(C)C)s2)CC1 | -83
COc1ccc(C(=O)N2CCC(n3nccc3NC(=O)C3CC3)CC2)cc1F | -26.8
COc1ccc(S(=O)(=O)N2CCCC(C(=O)N3CCN(c4ccccc4)CC3)C2)cc1Cl (stereo not shown) | -62
CN(CC(=O)Nc1ccccc1Br)C(=O)CNC(=O)c1ccc(Oc2ccccc2)cc1 | -17.8
COc1ccc(C2=NOC(C)(c3nnc(-c4ccccc4)o3)C2)cc1 (stereo not shown) | -58.3
CN(C)c1ccc(N/C=C/C(=O)C(C)(C)C)cc1 | 15.9
O=C(O)CCCSc1nccn1-c1ccccc1 | 22.3
O=C(NCC(O)c1ccc([N+](=O)[O-])cc1)c1cccc(S(=O)(=O)N2CCCC2)c1 (stereo not shown) | -66.8
O=C(CC(Cc1ccccc1)C(=O)O)Nc1ccc(F)cc1 (stereo not shown) | 10.4
O=C(C[n+]1cc(-c2ccc(Cl)cc2)n2c1CCC2)Nc1nc(-c2ccc(F)cc2)cs1.[Cl-] | -48.4
COc1ccc2[nH]c(=O)c(CN(Cc3cccs3)C(=S)Nc3ccccc3)cc2c1 | 16.7
COc1ccccc1C(=O)NC(CCSC)C(=O)N1CCN(C(C)=O)CC1 (stereo not shown) | -0.345
COc1ccc(-c2ccc(N(C)C)cc2)cc1[C@H]1[C@H]2C=CC[C@@H](C)[C@@H]2C(=O)N1Cc1ccccc1 | 10.1
CC1C2CC(C(CN(C)C)/C2=N/O)C1(C)C (stereo not shown) | -9.04

SMILES | hERG current change (%, negative = inhibition) at 10uM [%]
C[N+]1(C)[C@@H]2CC[C@H]1CC(OC(=O)C(c1ccccc1)c1ccccc1)C2.[I-] (stereo partly shown) | 18
O=C(CSc1ccc([N+](=O)[O-])cc1)Nc1cccc(S(=O)(=O)Nc2ccccc2F)c1 | -74.4
Cl.c1ccc2c(c1)oc1c(NCCCN3CCOCC3)ncnc12 | -22.4
COc1ccc(C(CNC(=O)CSc2ccccc2F)N2CCOCC2)cc1 (stereo not shown) | 10.7
NC(=O)c1ccc(N2CCN(c3ccccc3F)CC2)c([N+](=O)[O-])c1 | -25.5
Cc1nc2ccccn2c1CN(C)C(=O)C1CCC(=O)N(Cc2cccc(F)c2)C1 (stereo not shown) | -80.2
Cc1cccc(N2CC(C(=O)O)CC2=O)c1 (stereo not shown) | -15.2
COc1ccccc1CN1CCCC(C(=O)N2CCCCC2)C1.O=C(O)C(=O)O (stereo not shown) | 10.6
CN(Cc1ccccc1)C(=O)c1ccc2c(c1)OCCO2 | 5.55
COc1ccc(S(=O)(=O)N2CCCCC2)cc1NC(=O)CCCOc1ccccc1 | -9.13
CCCn1c(C)cc(C(=O)CSc2nc3nc(C)cc(C)n3n2)c1C | 6.97
N/C(=N\OC(=O)COc1ccccc1)c1ccc(Cl)cc1 | 2.9
Cc1ccc(-c2csc3ncnc(N4CCN(Cc5ccccc5)CC4)c23)cc1 | 18
CCN(CC(=O)Nc1cc(OC)ccc1OC)Cc1nc2ccccc2c(=O)[nH]1 | -8.33
Cc1cccc(C(=O)NCC(=O)N2CCN(S(=O)(=O)/C=C/c3ccccc3)CC2)c1 | -18.5
CCCCC(CC)C(=O)Nc1cc(C(=O)NCc2ccc(C)cc2)ccc1N1CCC2(CC1)CC(c1cccc(Br)c1)=NO2 (stereo not shown) | 17.6
C[C@H]1CN=C(N(C)C)N1CC1CCCCC1 | 7.73
COCCn1nnnc1C(c1cccc(C#N)c1)N1CCCCCC1.Cl (stereo not shown) | -56.6
Cc1ccc(C)c(NC(=S)NC(C)C(c2ccccc2)N2CCN(C)CC2)c1 (stereo not shown) | -48
CCn1ccnc1CN1CCCC(C(=O)c2ccc(SC)cc2)C1 (stereo not shown) | -58.3
Cc1cccn2c(=O)c3cc(C(=O)NCC4CCCO4)c(=N)n(C4CCCCC4)c3nc12 (stereo not shown) | -77.3
O=C(O)CCn1c(=O)[nH]c2ccccc2c1=O | 12.4
